Values joined by “and” are separate entries in the source; they are usually repeats but may differ in a detail not shown here. Identical values can stand only once. In all, about 5,500 compounds went through this assay and about 2,000 (36%) were called active. Inconclusive results (about 18%) are left out. Rule as the data show it: active = normalized growth mostly below about 0.91 (no sharp cut-off); inconclusive = no clear call, values can overlap the other calls; inactive = mostly above about 0.92. The list shows a part of the results.
Experiment: chemical genetic growth profiling, strain panel (AID 1159580);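 also: tested at 20 µM; growth read once vehicle control cultures reached saturation at 30 °C; 1 = growth at the plate median or of vehicle wells; lower values mean less growth of the strain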
Conditions: S. cerevisiae deletion strains, growth OD
[1] = locus YMR263W, strain SAP30, stronger effect = lower value
[2] = locus YPL241C, strain CIN2, stronger effect = lower value

Measured: normalized growth

CO/N=C(\C(=O)N[C@@H]1C(=O)N2C(C(=O)O)=C(CSc3nc(=O)c(O)nn3C)CS[C@H]12)c1csc(N)n1
inactive: locus YAL021C, strain ccr4, stronger effect = lower value 0.982 | locus YAL026C, strain drs2, stronger effect = lower value 0.974 | locus YAL030W, strain snc1, stronger effect = lower value 0.984 | locus YBL061C, strain skt5, stronger effect = lower value 0.966 | locus YBR009C, strain hhf1, stronger effect = lower value 0.985 | locus YBR021W, strain FUR4, stronger effect = lower value 1.03 | locus YBR023C, strain chs3, stronger effect = lower value 0.979 | locus YBR171W, strain sec66, stronger effect = lower value 0.96 | locus YBR229C, strain ROT2, stronger effect = lower value 0.999 | locus YBR231C, strain swc5, stronger effect = lower value 0.975 | locus YBR279W, strain paf1, stronger effect = lower value 0.959 | locus YCL011C, strain gbp2, stronger effect = lower value 0.958 | locus YCL016C, strain dcc1, stronger effect = lower value 0.976 | locus YCL029C, strain bik1, stronger effect = lower value 0.986 | locus YCL061C, strain MRC1, stronger effect = lower value 0.969 | locus YCL069W, strain vba3, stronger effect = lower value 0.986 | locus YCR088W, strain abp1, stronger effect = lower value 0.962 | locus YDL005C, strain med2, stronger effect = lower value 0.984 | locus YDL035C, strain GPR1, stronger effect = lower value 0.982 | locus YDL040C, strain nat1, stronger effect = lower value 0.973 | locus YDL074C, strain BRE1, stronger effect = lower value 1.03 | locus YDL101C, strain DUN1, stronger effect = lower value 0.996 | locus YDL134C, strain PPH21, stronger effect = lower value 1 | locus YDL185W, strain tfp1, stronger effect = lower value 0.946 | locus YDL192W, strain arf1, stronger effect = lower value 0.984 | locus YDR001C, strain nth1, stronger effect = lower value 0.959 | locus YDR069C, strain doa4, stronger effect = lower value 1 | locus YDR101C, strain arx1, stronger effect = lower value 1.02 | locus YDR137W, strain rgp1, stronger effect = lower value 0.968 | locus YDR159W, strain sac3, stronger effect = lower value 0.921 | locus YDR162C, strain NBP2, stronger effect = lower value 0.97 | locus YDR195W, strain ref2 1.01 | locus YDR297W, strain sur2, stronger effect = lower value 0.98 | locus YDR318W, strain mcm21, stronger effect = lower value 0.982 | locus YDR334W, strain swr1, stronger effect = lower value 0.931 | locus YDR335W, strain msn5, stronger effect = lower value 0.966 | locus YDR388W, stronger effect = lower value 0.981 | locus YDR392W, strain spt3, stronger effect = lower value 0.968 | locus YDR502C, strain sam2, stronger effect = lower value 1.01 | locus YEL003W, strain gim4, stronger effect = lower value 0.972 | locus YEL037C, strain rad23, stronger effect = lower value 0.969 | locus YEL061C, strain CIN8 (second series), stronger effect = lower value 0.947 | locus YEL061C, strain CIN8, stronger effect = lower value 1 | locus YER015W, strain faa2, stronger effect = lower value 0.977 | locus YER016W, strain bim1, stronger effect = lower value 0.976 | locus YER110C, stronger effect = lower value 0.974 | locus YER111C, strain swi4, stronger effect = lower value 0.979 | locus YER155C, strain BEM2 (second series), stronger effect = lower value 0.959 | locus YER155C, strain BEM2, stronger effect = lower value 1.01 | locus YER167W, strain BCK2, stronger effect = lower value 0.988 | locus YFR010W, strain ubp6, stronger effect = lower value 0.959 | locus YGL078C, strain dbp3, stronger effect = lower value 0.992 | locus YGL086W, strain mad1, stronger effect = lower value 1.03 | locus YGL167C, strain pmr1, stronger effect = lower value 0.956 | locus YGL173C, strain kem1, stronger effect = lower value 0.975 | locus YGL227W, strain vid30, stronger effect = lower value 0.977 | locus YGL240W, strain doc1, stronger effect = lower value 0.975 | locus YGL248W, strain PDE1, stronger effect = lower value 1 | locus YGL253W, strain hxk2, stronger effect = lower value 0.981 | locus YGR135W, strain pre9, stronger effect = lower value 0.948 | locus YGR252W, strain gcn5, stronger effect = lower value 1.02 | locus YHR027C, strain rpn1, stronger effect = lower value 0.978 | locus YHR030C, strain SLT2, stronger effect = lower value 0.988 and 1.01 | locus YHR079C, strain IRE1 (second series), stronger effect = lower value 0.966 | locus YHR079C, strain IRE1, stronger effect = lower value 1.01 | locus YHR094C, strain hxt1, stronger effect = lower value 0.976 | locus YHR129C, strain ARP1, stronger effect = lower value 0.992 | locus YHR142W, strain chs7, stronger effect = lower value 0.982 | locus YHR200W, strain rpn10, stronger effect = lower value 0.984 | locus YIL066C, strain RNR3, stronger effect = lower value 1.02 | locus YIL073C, strain SPO22, stronger effect = lower value 0.941 | locus YIL125W, strain kgd1, stronger effect = lower value 0.985 | locus YIR030C, strain dcg1, stronger effect = lower value 0.961 | locus YJL092W, strain hpr5, stronger effect = lower value 0.975 | locus YJL095W, strain BCK1 (second series), stronger effect = lower value 0.966 | locus YJL095W, strain BCK1, stronger effect = lower value 1.02 and 0.999 | locus YJL115W, strain asf1, stronger effect = lower value 0.952 | locus YJL129C, strain trk1, stronger effect = lower value 0.958 | locus YJL134W, strain LCB3, stronger effect = lower value 0.993 | locus YJL154C, strain vps35, stronger effect = lower value 0.954 | locus YJL164C, strain tpk1, stronger effect = lower value 0.992 | locus YJL166W, strain qcr8, stronger effect = lower value 0.981 | locus YJL168C, strain set2, stronger effect = lower value 0.998 | locus YJL187C, strain SWE1 (second series), stronger effect = lower value 1.01 | locus YJR043C, strain POL32, stronger effect = lower value 1.03 | locus YJR066W, strain TOR1, stronger effect = lower value 0.965 | locus YJR075W, strain HOC1, stronger effect = lower value 0.994 | locus YKL009W, strain mrt4, stronger effect = lower value 0.974 | locus YKL068W, stronger effect = lower value 0.974 | locus YKL085W, strain MDH1 (second series), stronger effect = lower value 0.984 | locus YKL085W, strain MDH1, stronger effect = lower value 0.984 | locus YKL160W, strain elf1, stronger effect = lower value 0.968 | locus YKL190W, strain CNB1, stronger effect = lower value 0.992 | locus YKR001C, strain vps1, stronger effect = lower value 0.993 | locus YKR026C, strain gcn3, stronger effect = lower value 0.974 | locus YKR091W, strain srl3, stronger effect = lower value 0.982 | locus YLL001W, strain dnm1, stronger effect = lower value 0.965 | locus YLL026W, stronger effect = lower value 0.986 | locus YLL041C, strain sdh2, stronger effect = lower value 0.949 | locus YLR027C, strain aat2, stronger effect = lower value 0.971 | locus YLR039C, strain RIC1, stronger effect = lower value 0.988 | locus YLR058C, strain SHM2, stronger effect = lower value 0.994 | locus YLR102C, strain apc9, stronger effect = lower value 0.985 | locus YLR113W, strain HOG1, stronger effect = lower value 1.04 | locus YLR221C, strain rsa3, stronger effect = lower value 0.969 | locus YLR258W, strain gsy2, stronger effect = lower value 0.957 | locus YLR262C, strain YPT6 (second series), stronger effect = lower value 0.947 | locus YLR262C, strain YPT6, stronger effect = lower value 0.982 | locus YLR268W, strain sec22, stronger effect = lower value 0.992 | locus YLR320W, strain mms22, stronger effect = lower value 0.97 | locus YLR330W, strain CHS5, stronger effect = lower value 0.983 | locus YLR342W, strain FKS1 (second series), stronger effect = lower value 0.985 | locus YLR342W, strain FKS1, stronger effect = lower value 0.983 | locus YLR357W, strain rsc2, stronger effect = lower value 0.893 | locus YLR370C, strain arc18, stronger effect = lower value 0.971 | locus YLR371W, strain rom2, stronger effect = lower value 0.979 | locus YLR384C, strain iki3, stronger effect = lower value 0.967 | locus YLR418C, strain cdc73, stronger effect = lower value 0.994 | locus YML016C, strain PPZ1, stronger effect = lower value 0.996 | locus YML032C, strain rad52, stronger effect = lower value 1.02 | locus YML120C, strain ndi1, stronger effect = lower value 0.986 | locus YML124C, strain tub3, stronger effect = lower value 0.989 | locus YMR058W, strain fet3, stronger effect = lower value 0.969 | locus YMR078C, strain ctf18, stronger effect = lower value 0.964 | locus YMR125W, strain sto1, stronger effect = lower value 0.958 | locus YMR129W, stronger effect = lower value 0.996 | locus YMR205C, strain PFK2, stronger effect = lower value 0.968 | locus YMR223W, strain ubp8, stronger effect = lower value 0.96 | locus YMR231W, strain pep5, stronger effect = lower value 0.977 | [1] 1.01 | locus YMR307W, strain GAS1, stronger effect = lower value 0.981 | locus YNL067W, strain RPL9B, stronger effect = lower value 1.02 | locus YNL071W, strain lat1, stronger effect = lower value 0.956 | locus YNL183C, strain NPR1, stronger effect = lower value 0.96 | locus YNL209W, strain ssb2, stronger effect = lower value 0.961 | locus YNL233W, strain BNI4, stronger effect = lower value 1.03 | locus YNL248C, strain rpa49, stronger effect = lower value 0.924 | locus YNL250W, strain rad50, stronger effect = lower value 0.951 | locus YNL271C, strain bni1, stronger effect = lower value 0.992 | locus YNL298W, strain CLA4, stronger effect = lower value 0.969 | locus YNL307C, strain MCK1, stronger effect = lower value 0.987 | locus YNL322C, strain KRE1 (second series), stronger effect = lower value 0.978 | locus YNR049C, strain mso1, stronger effect = lower value 0.97 | locus YNR052C, strain pop2, stronger effect = lower value 0.986 | locus YOL006C, strain TOP1, stronger effect = lower value 1.11 | locus YOL012C, strain htz1 0.913 | locus YOL147C, strain pex11, stronger effect = lower value 0.972 | locus YOR001W, strain rrp6, stronger effect = lower value 0.963 | locus YOR061W, strain CKA2, stronger effect = lower value 0.998 | locus YOR069W, strain VPS5, stronger effect = lower value 0.988 | locus YOR070C, strain gyp1, stronger effect = lower value 0.977 | locus YOR080W, strain dia2, stronger effect = lower value 0.971 | locus YOR083W, strain WHI5, stronger effect = lower value 0.981 | locus YOR106W, strain vam3, stronger effect = lower value 0.933 | locus YOR136W, strain idh2, stronger effect = lower value 0.994 | locus YOR144C, strain elg1, stronger effect = lower value 0.993 | locus YOR184W, strain ser1, stronger effect = lower value 0.974 | locus YOR231W, strain MKK1, stronger effect = lower value 1.04 | locus YOR265W, strain rbl2, stronger effect = lower value 0.976 | locus YOR270C, strain vph1, stronger effect = lower value 0.947 | locus YOR290C, strain snf2, stronger effect = lower value 0.962 | locus YOR316C, strain cot1, stronger effect = lower value 0.982 | locus YPL051W, strain arl3, stronger effect = lower value 0.964 | locus YPL055C, strain LGE1, stronger effect = lower value 1.07 | locus YPL078C, strain atp4, stronger effect = lower value 0.991 | locus YPL106C, strain sse1, stronger effect = lower value 0.917 | locus YPL240C, strain hsp82, stronger effect = lower value 0.975 | [2] 0.982 | locus YPL256C, strain CLN2, stronger effect = lower value 1.02 | locus YPR119W, strain clb2, stronger effect = lower value 0.988 | locus YPR141C, strain kar3, stronger effect = lower value 0.995 | locus YPR163C, strain tif3, stronger effect = lower value 0.968 | locus YPR167C, strain met16, stronger effect = lower value 0.976 | strain wtn01, stronger effect = lower value 0.981
active: locus YHR013C, strain ard1, stronger effect = lower value 1.2 [resistant]

CO/N=C(/C(=O)N[C@@H]1C(=O)N2C(C(=O)O)=C(COC(C)=O)CS[C@H]12)c1csc(N)n1
inactive: locus YAL013W, strain DEP1, stronger effect = lower value 1.01 | locus YAL040C, strain CLN3, stronger effect = lower value 1.02 | locus YDR363W, strain ESC2, stronger effect = lower value 1.01 | locus YER002W, strain NOP16, stronger effect = lower value 0.983 | locus YGR229C, strain SMI1, stronger effect = lower value 1 | [1] 0.965 | locus YNL153C, strain GIM3, stronger effect = lower value 1.07 | locus YNL175C, strain NOP13, stronger effect = lower value 1.01 | locus YNL197C, strain WHI3, stronger effect = lower value 1.01 | locus YNL224C, strain SQS1, stronger effect = lower value 0.99 | locus YNL322C, strain KRE1, stronger effect = lower value 0.985 | locus YOR083W, strain WHI5 (second series), stronger effect = lower value 0.978 | [2] 1
